# From PubChem BioAssay (EPA / NIEHS)
# Values joined by “and” are separate entries in the source; they are usually repeats but may differ in a detail not shown here. Equal values may be shown once. Some structures have more than one record in an assay (separate samples or runs), and their calls can disagree. Active and inactive are the calls of the source. The calls were made as follows: active = hit-call score of the fitted dose curve at least 0.9, where 1 is the maximum; inactive = score below 0.9.
# Assays:
# Conditions in all cases: primary human HUVEC with PBMC; actives raise or lower the signal
# [1] = read-out: Monocyte Chemoattractant Protein-1 (MCP1), CCL2 (gene 6347); assay: BSK_LPS_MCP1: BioMAP Diversity Plus: LPS Assay for Monocyte Chemoattractant Protein-1 (MCP1) Biomarker Activity (AID 2283081);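 as to AC50: secreted MCP-1 protein quantified by ELISA in culture supernatant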
# In short: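 HUVEC plus PBMC co-culture (human primary cells, LPS system) exposed to test chemical for 24 h; MCP-1 measured by ELISA. Bidirectional curve fitting against DMSO baseline; parallel SRB total-protein staining flags overt cytotoxicity.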
# [2] = BSK_LPS_PGE2: BioMAP Diversity Plus: LPS Assay for Prostaglandin E2 (PGE2) Biomarker Activity (AID 2283082);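 as to AC50: secreted prostaglandin E2 measured by ELISA in LPS-stimulated co-culture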
# In short: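 Endpoint derived from bidirectional curve fitting versus DMSO of ELISA-measured PGE2 in LPS-stimulated human primary vascular co-culture (HUVEC with PBMC) harvested at 24 h.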
# [3] = read-out: Tissue Factor, F3 (gene 2152); assay: BSK_LPS_TissueFactor: BioMAP Diversity Plus: LPS Assay for Tissue Factor Biomarker Activity (AID 2283084)
# In short: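 Human umbilical vein endothelial cells co-cultured with peripheral blood mononuclear cells were dosed and stimulated with LPS. Cell-surface CD142 was quantified by ELISA at 24 h. Activity was fitted bidirectionally against DMSO baseline.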
# [4] = read-out: Tumor necrosis factor (Homo sapiens) (UniProt P01375); assay: BSK_LPS_TNFa: BioMAP Diversity Plus: LPS Assay for Tumour Necrosis Factor alpha (TNFa) Biomarker Activity (AID 2283085)
# In short: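 Primary human vascular co-culture of HUVEC and PBMC; TNFa ELISA 24 h after treatment, analysed as increase or decrease relative to DMSO control.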
# [5] = read-out: Vascular cell adhesion molecule 1 (VCAM1), VCAM1 (gene 7412); assay: BSK_LPS_VCAM1: BioMAP Diversity Plus: LPS Assay for Vascular cell adhesion molecule 1 (VCAM1) Biomarker Activity (AID 2283086)
# In short: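 Primary human vascular co-culture (umbilical vein endothelium plus PBMC) stimulated with LPS received chemical; 24 h later VCAM-1 was read by ELISA. Overt cytotoxicity was assessed by sulforhodamine B staining of parallel cultures at the same time point.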
# [6] = read-out: CD38, CD38 (gene 952); assay: BSK_SAg_CD38: BioMAP Diversity Plus: SAg Assay for CD38 Biomarker Activity (AID 2283087)
# In short: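 Fluorescence ELISA of cell-surface CD38 served as the read-out, with either increase or decrease fitted against DMSO controls. Cells were a human umbilical vein endothelium plus PBMC co-culture under SEB/TSST-1 stimulation, measured 24 h after dosing.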
# [7] = read-out: CD40, CD40 (gene 958); assay: BSK_SAg_CD40: BioMAP Diversity Plus: SAg Assay for CD40 Biomarker Activity (AID 2283088)
# In short: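 Human umbilical vein endothelial cells co-cultured with PBMC; CD40 levels measured by ELISA with fluorescence read-out 24 h after chemical dosing. Gain or loss of signal fitted bidirectionally against DMSO baseline.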
# [8] = read-out: CD69, CD69 (gene 969); assay: BSK_SAg_CD69: BioMAP Diversity Plus: SAg Assay for CD69 Biomarker Activity (AID 2283089);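 as to AC50: cell surface CD69 protein quantified by ELISA with fluorescence detection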
# In short: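 HUVEC co-cultured with PBMC were dosed with chemical, and CD69 was measured by ELISA with fluorescence read-out 24 h later. Bidirectional curve fitting used DMSO as negative control and activity baseline.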
# [9] = read-out: Monocyte Chemoattractant Protein-1 (MCP1), CCL2 (gene 6347); assay: BSK_SAg_MCP1: BioMAP Diversity Plus: SAg Assay for Monocyte Chemoattractant Protein-1 (MCP1) Biomarker Activity (AID 2283090)
# In short: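 MCP-1 levels in the endothelial–PBMC SAg co-culture were quantified by ELISA at 24 h post-dosing; both increases and decreases versus DMSO scored. Cytotoxicity monitored by SRB total protein in parallel cultures.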
# [10] = read-out: Macrophage colony-stimulating factor (MCSF), CSF1 (gene 1435); assay: BSK_LPS_MCSF: BioMAP Diversity Plus: LPS Assay for Macrophage colony-stimulating factor (MCSF) Biomarker Activity (AID 2283083)
# In short: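 Human umbilical vein endothelial cells co-cultured with peripheral blood mononuclear cells were exposed to compound for 24 h. M-CSF levels were measured by ELISA, and bidirectional curve fitting used DMSO as the negative control and baseline.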
# Chain of Tumor necrosis factor (Homo sapiens) (P01375 whole entry, looked up): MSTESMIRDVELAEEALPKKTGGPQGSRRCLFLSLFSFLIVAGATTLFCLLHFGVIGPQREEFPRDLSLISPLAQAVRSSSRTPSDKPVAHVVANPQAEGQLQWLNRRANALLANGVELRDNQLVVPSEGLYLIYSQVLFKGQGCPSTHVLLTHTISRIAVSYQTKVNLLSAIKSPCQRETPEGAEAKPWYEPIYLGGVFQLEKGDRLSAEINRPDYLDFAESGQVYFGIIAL
Compound,outcome [1],outcome [2],outcome [3],outcome [4],outcome [5],outcome [6],outcome [7],outcome [8],outcome [9],AC50 [1],AC50 [10],AC50 [3],AC50 [4],AC50 [5],AC50 [6],AC50 [7],AC50 [8],AC50 [9],outcome [10],AC50 [2]
NC(=O)O,inactive,inactive,inactive,inactive,inactive,inactive,inactive,inactive,inactive,,,,,,,,,,,
O=C(OC1CCCCC1)c1ccccc1C(=O)OC1CCCCC1,,inactive,,,,,,,,27.9 µM (active),14.6 µM (active),20.9 µM (active),26.5 µM (active),20.9 µM (active),33.3 µM (active),20.9 µM (active),26.2 µM (active),27.8 µM (active),,
O=[N+]([O-])c1ccc(O)c([N+](=O)[O-])c1,inactive,inactive,inactive,inactive,inactive,inactive,inactive,inactive,inactive,,,,,,,,,,inactive,
CCC(C)(C)c1ccc(O)c(C(C)(C)CC)c1,,inactive,,,,,,,,25.1 µM (active),18.4 µM (active),15.9 µM (active),13.1 µM (active),25 µM (active),14.9 µM (active),13 µM (active),13.7 µM (active),,,
ClCC(Cl)CCl,inactive,inactive,inactive,inactive,inactive,inactive,inactive,inactive,inactive,,,,,,,,,,,
CC12CC1(C)C(=O)N(c1cc(Cl)cc(Cl)c1)C2=O (stereo not drawn),inactive,inactive,inactive,inactive,inactive,inactive,inactive,inactive,inactive,,,,,,,,,,inactive,
COC[C@H](C)N(C(=O)CCl)c1c(C)csc1C,inactive,inactive,inactive,inactive,inactive,inactive,inactive,inactive,inactive,,,,,,,,,,inactive,
CC(=O)C(Cl)C(=O)N(C)C (stereo not drawn),,,,,,,,,,27 µM (active),11.8 µM (active),9.35 µM (active),9.78 µM (active),20 µM (active),20 µM (active),20 µM (active),16.7 µM (active),20 µM (active),,7.26 µM (active)
O=c1[nH]c(=O)[nH]c(=O)[nH]1,inactive,inactive,inactive,inactive,inactive,inactive,inactive,inactive,inactive,,,,,,,,,,inactive,
CCN1CCC2(CC1)COc1cc3c(cc12)N(C(=O)c1ccc(-c2ccc(-c4nnc(C)o4)cc2C)cc1)CC3,,inactive,,,,,,,,16.8 µM (active),16.7 µM (active),18.7 µM (active),14.3 µM (active),22.6 µM (active),12.8 µM (active),18.7 µM (active),12 µM (active),12.6 µM (active),,
ClC1=C(Cl)[C@]2(Cl)[C@H]3[C@H]([C@H]4C=C[C@H]3C4)[C@@]1(Cl)C2(Cl)Cl,inactive,,inactive,,inactive,,,,inactive,,,,0.296 µM (active),,4.55 µM (active),4.46 µM (active),,,inactive,0.142 µM (active)
O=C(O)C(F)(F)C(F)(F)C(F)(F)C(F)(F)C(F)(F)C(F)(F)C(F)(F)C(F)(F)C(F)(F)C(F)(F)F,inactive,inactive,inactive,,inactive,inactive,,inactive,inactive,30.2 µM (active),31.4 µM (active),30.2 µM (active),31.4 µM (active) and 4.39 µM (active) and 4.42 µM (active),29.6 µM (active),37.4 µM (active),29.2 µM (active) and 5.41 µM (active) and 5.27 µM (active),30.5 µM (active),35.1 µM (active),inactive,22.3 µM (active)
CCOP(=S)(OCC)Oc1nc(Cl)c(Cl)cc1Cl,inactive,inactive,inactive,inactive,,,,,,,20 µM (active),,,29.2 µM (active),32.3 µM (active),33.1 µM (active),20 µM (active),30.1 µM (active),,
COP(=S)(OC)Oc1c(Cl)cc(C)cc1Cl,inactive,inactive,inactive,inactive,,inactive,inactive,inactive,inactive,,,,,13.8 µM (active),,,,,,
COC(=O)Cc1ccccc1,inactive,inactive,inactive,inactive,inactive,inactive,inactive,inactive,inactive,,,,,,,31.3 µM (active),,,,
COP(=S)(OC)Oc1ccc(S(=O)(=O)N(C)C)cc1,inactive,inactive,inactive,inactive,inactive,inactive,inactive,inactive,inactive,,,,,,,,,,inactive,
